Measured values from PubChem BioAssay AID1159580 (chemical genetic matrix, 2015).
Where “and” joins values, the source holds several entries; their conditions need not be identical. Identical values can stand only once. The campaign covered roughly 5,500 compounds. About 2,000 (36%) were called active. Not shown: some 18% with an inconclusive outcome. No stated cut-off is given here; in the data, active means normalized growth mostly below about 0.91 (no sharp cut-off); inconclusive means no clear call, values can overlap the other calls; inactive means mostly above about 0.92. The list shows a part of the results.

Assay: chemical genetic growth profiling, strain panel (AID 1159580);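 further: tested at 20 µM; growth read once vehicle control cultures reached saturation at 30 °C; 1 = growth at the plate median or of vehicle wells; lower values mean less growth of the strain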
Conditions: S. cerevisiae deletion strains, growth OD

Measured: normalized growth

CCCCCCCCCCCCCCCC[N+](C)(C)C
active: locus YAL013W, strain DEP1, active compounds read low 0.0576 | locus YAL021C, strain ccr4, active compounds read low 0.0584 | locus YAL026C, strain drs2, active compounds read low 0.0563 | locus YAL030W, strain snc1, active compounds read low 0.0653 | locus YBL061C, strain skt5, active compounds read low 0.057 | locus YBR009C, strain hhf1, active compounds read low 0.06 | locus YBR021W, strain FUR4, active compounds read low 0.123 | locus YBR023C, strain chs3, active compounds read low 0.0601 | locus YBR171W, strain sec66, active compounds read low 0.0733 | locus YBR229C, strain ROT2, active compounds read low 0.0267 | locus YBR231C, strain swc5, active compounds read low 0.0573 | locus YBR279W, strain paf1, active compounds read low 0.0573 | locus YCL011C, strain gbp2, active compounds read low 0.055 | locus YCL016C, strain dcc1, active compounds read low 0.0605 | locus YCL029C, strain bik1, active compounds read low 0.0609 | locus YCL061C, strain MRC1, active compounds read low 0.0602 | locus YCL069W, strain vba3, active compounds read low 0.0611 | locus YCR088W, strain abp1, active compounds read low 0.0586 | locus YDL005C, strain med2, active compounds read low 0.0729 | locus YDL035C, strain GPR1, active compounds read low 0.0499 | locus YDL040C, strain nat1, active compounds read low 0.0563 | locus YDL074C, strain BRE1, active compounds read low 0.0802 | locus YDL101C, strain DUN1, active compounds read low 0.0512 | locus YDL134C, strain PPH21, active compounds read low 0.0552 | locus YDL185W, strain tfp1, active compounds read low 0.0826 | locus YDL192W, strain arf1, active compounds read low 0.0605 | locus YDR001C, strain nth1, active compounds read low 0.0561 | locus YDR069C, strain doa4, active compounds read low 0.0578 | locus YDR101C, strain arx1, active compounds read low 0.0591 | locus YDR137W, strain rgp1, active compounds read low 0.0808 | locus YDR150W, strain NUM1, active compounds read low 0.0572 | locus YDR159W, strain sac3, active compounds read low 0.0724 | locus YDR162C, strain NBP2, active compounds read low 0.0544 | locus YDR195W, strain ref2 0.0903 | locus YDR297W, strain sur2, active compounds read low 0.0606 | locus YDR318W, strain mcm21, active compounds read low 0.0624 | locus YDR334W, strain swr1, active compounds read low 0.0599 | locus YDR335W, strain msn5, active compounds read low 0.0601 | locus YDR388W, active compounds read low 0.0556 | locus YDR392W, strain spt3, active compounds read low 0.0767 | locus YDR502C, strain sam2, active compounds read low 0.0598 | locus YEL003W, strain gim4, active compounds read low 0.0527 | locus YEL037C, strain rad23, active compounds read low 0.0584 | locus YEL061C, strain CIN8 (second series), active compounds read low 0.0593 | locus YEL061C, strain CIN8, active compounds read low 0.0474 | locus YER015W, strain faa2, active compounds read low 0.0592 | locus YER016W, strain bim1, active compounds read low 0.0587 | locus YER110C, active compounds read low 0.0715 | locus YER111C, strain swi4, active compounds read low 0.0703 | locus YER155C, strain BEM2 (second series), active compounds read low 0.0841 | locus YER155C, strain BEM2, active compounds read low 0.0716 | locus YER167W, strain BCK2, active compounds read low 0.0534 | locus YFR010W, strain ubp6, active compounds read low 0.0598 | locus YGL078C, strain dbp3, active compounds read low 0.0583 | locus YGL086W, strain mad1, active compounds read low 0.055 | locus YGL167C, strain pmr1, active compounds read low 0.0703 | locus YGL173C, strain kem1, active compounds read low 0.0795 | locus YGL227W, strain vid30, active compounds read low 0.0598 | locus YGL240W, strain doc1, active compounds read low 0.0655 | locus YGL248W, strain PDE1, active compounds read low 0.0448 | locus YGL253W, strain hxk2, active compounds read low 0.0528 | locus YGR078C, strain PAC10, active compounds read low 0.0545 | locus YGR135W, strain pre9, active compounds read low 0.0674 | locus YGR229C, strain SMI1, active compounds read low 0.0636 | locus YGR252W, strain gcn5, active compounds read low 0.153 | locus YHR013C, strain ard1, active compounds read low 0.0817 | locus YHR027C, strain rpn1, active compounds read low 0.0592 | locus YHR030C, strain SLT2, active compounds read low 0.0556 and 0.0924 | locus YHR079C, strain IRE1 (second series), active compounds read low 0.0564 | locus YHR079C, strain IRE1, active compounds read low 0.0965 | locus YHR094C, strain hxt1, active compounds read low 0.0577 | locus YHR129C, strain ARP1, active compounds read low 0.0524 | locus YHR142W, strain chs7, active compounds read low 0.062 | locus YHR200W, strain rpn10, active compounds read low 0.0595 | locus YIL066C, strain RNR3, active compounds read low 0.0478 | locus YIL073C, strain SPO22, active compounds read low 0.0966 | locus YIL125W, strain kgd1, active compounds read low 0.0641 | locus YIR030C, strain dcg1, active compounds read low 0.0583 | locus YJL092W, strain hpr5, active compounds read low 0.0559 | locus YJL095W, strain BCK1 (second series), active compounds read low 0.0547 | locus YJL095W, strain BCK1, active compounds read low 0.049 and 0.0904 | locus YJL115W, strain asf1, active compounds read low 0.0708 | locus YJL129C, strain trk1, active compounds read low 0.0757 | locus YJL134W, strain LCB3, active compounds read low 0.0478 | locus YJL154C, strain vps35, active compounds read low 0.0607 | locus YJL164C, strain tpk1, active compounds read low 0.0535 | locus YJL166W, strain qcr8, active compounds read low 0.0568 | locus YJL168C, strain set2, active compounds read low 0.0569 | locus YJL187C, strain SWE1 (second series), active compounds read low 0.0409 | locus YJL187C, strain SWE1, active compounds read low 0.0593 | locus YJR043C, strain POL32, active compounds read low 0.0614 | locus YJR066W, strain TOR1, active compounds read low -0.00145
